Measured values reported in PubChem BioAssay AID504465 (National Center for Advancing Translational Sciences (NCATS), 2011).
Among all 2,100 compounds or so, about 210 (10%) were called active. Another 53% or so got no clear call; they are omitted. Calls come from the whole dose curve; as a rule, active = well fitted inhibition curve with a large enough effect; inconclusive = small, poorly fitted or top-dose-only effect, or effect the other way; inactive = no such curve, though single readings can be large or run the other way. The list shows a part of the results. Where a call stands in place of a potency, no number is given.

Test: IN Cell qHTS Assay for Inhibitors of the mTORC1 Signaling Pathway in MEF (Tsc2-/-, p53-/-) Cells: Sytravon; note: nearly all actives have a fitted effect of over 60% in size
Conditions: phospho-rpS6 immunofluorescence, 24 h; series mostly up to 38.3 µM
Method in brief: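 Tsc2-/-, p53-/- MEFs (empty-vector) treated with compound 24 h at 37 degree Celsius, then fixed and stained for phospho-rpS6 Ser235/236 (Alexa-488) plus Hoechst. Reported as % positive cells, thresholds set against 7.5 nM rapamycin and DMSO wells.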
Potency is the fitted concentration of half-maximal effect.

| Structure (SMILES) | Potency |
| --- | --- |
| CCSc1ccccc1C(=O)Nc1ccc(-c2nc3ccccc3s2)c(O)c1 | 4.65 µM (active) |
| Cc1cccc(N2CCN(C(=O)Cn3nc(Cc4cccnc4)c4ccccc4c3=O)CC2)c1C | inactive |
| CC(=O)N1c2ccc(S(=O)(=O)NCC3CCC(C(=O)Nc4cccc(F)c4)CC3)cc2CC1C (stereo not drawn) | inactive |
| CCc1ccccc1-n1c(SCC(=O)Nc2ccc(C)cc2)nc2n[nH]c(C)c2c1=N | inactive |
| CCOc1ccc(-c2cc(CCCC(=O)NCCc3ccc(OC)c(OC)c3)no2)cc1 | inactive |
| Cc1ccccc1-c1nc(SCC(=O)N(C)c2ccccc2)c2c(=O)n(C)c(=O)n(C)c2n1 | inactive |
| Cc1ccc(S(=O)(=O)Nc2cccc(-c3ccc(N4CCC(C)CC4)nn3)c2)s1 | inactive |
| COc1ccc(NC(=O)c2c(NCc3ccc(C)o3)sc3c2CCCCC3)c(OC)c1 | inactive |
| COc1ccc(-c2nc(CN3CCC(C(=O)NCCCN4CCN(c5ccccc5F)CC4)CC3)c(C)o2)cc1OC | 13.1 µM (active) |
| Cc1cccc(NC(=O)c2oc3ccc(S(=O)(=O)N4CCC5(CC4)OCCO5)cc3c2C)c1C | inactive |
| O=S(=O)(NCC(c1ccco1)S(=O)(=O)c1cccs1)c1ccc(Cl)cc1 (stereo not drawn) | inactive |
| COc1ccccc1C(=O)Nc1cccc(OCc2cc(=O)n3ccccc3n2)c1 | inactive |
| CN1CCc2c(sc(NC(=O)CSc3ccccc3)c2-c2nc3ccccc3s2)C1 | inactive |
| CCOc1ccc(OCC)c(NC(=O)Cn2nc(CC)n3c(cc4sccc43)c2=O)c1 | inactive |
| CCCNC(=O)c1ccc2c(c1)N=C(CCC)c1ccccc1S2 | inactive |
| Cc1ccccc1S(=O)(=O)Cc1ccc(C(=O)N2CCN(c3cccc(Cl)c3)CC2)o1 | inactive |
| CCOc1ccc(CN2C(=O)c3ccccc3Sc3ccc(C(=O)O)cc32)cc1 | inactive |
| COc1ccc(C(=O)Nc2cccc(-c3cn4ccsc4n3)c2)cc1OC | inactive |
| COc1ccc(OC)c(NC(=O)c2c(NCc3ccc(OC)c(OC)c3)sc3c2CCC(C)C3)c1 (stereo not drawn) | inactive |
| Cc1ccc(Sc2c(C)nn(C(=O)COc3ccccc3)c2C)cc1 | 6.56 µM (active) |
| Nc1c(C(=O)c2ccc(F)cc2)sc(Nc2ccccc2F)c1S(=O)(=O)c1ccc(Br)cc1 | inactive |
| CCc1ccc2oc(C(=O)N(Cc3cccc(Cl)c3)Cc3ccco3)c(C)c2c1 | inactive |
| CCCCN(C)CCCNC(=O)C1CCN(c2nc3ccc(CC)cc3s2)CC1 | 5.21 µM (active) |
| Cc1cncn1CCc1nc2c3ccccc3nc(SCC(=O)Nc3ccccc3F)n2n1 | inactive |

| Structure (SMILES) | Potency |
| --- | --- |
| CCCCOc1cccc(C(=O)N2CCN(CCc3ccncc3)CC2)c1 | inactive |
| CSc1ccccc1NC(=O)CCS(=O)(=O)c1nc(-c2cccs2)cc(C(F)(F)F)n1 | inactive |
| Cc1ccc(C)c(CN2C(=O)c3ccccc3S(=O)(=O)c3ccc(C(=O)NCCCN4CCCC(C)C4)cc32)c1 (stereo not drawn) | 5.21 µM (active) |
| COc1cc(C(=O)Nc2cc(C)c(O)c(-c3nc4ccccc4s3)c2)cc(OC)c1OC | inactive |
| Cc1ccc(-c2nc(-c3cccs3)c(-c3cccs3)[nH]2)cc1 | inactive |
| CCOc1ccc(S(=O)(=O)Nc2cc(Cl)ccc2OC)c2cccnc12 | inactive |
| Fc1ccc(Nc2nc(Nc3ccc(F)cc3)nc(N3CCOCC3)n2)cc1 | 0.521 µM (active) |
| COc1ccccc1N1CCN(C(=O)c2cnc(N3CCCCC3)c3ccccc23)CC1 | 5.85 µM (active) |
| COc1ccc(CNc2oc(/C=C/c3cccc(OC)c3)nc2C#N)cc1 | inactive |
| Cn1c(=O)c2c(-c3ccc(Br)cc3)n(Cc3ccc(F)cc3)cc2n(C)c1=O | inactive |
| CC(C)(C)c1ccc(C(=O)N2CCCCC2CCN2CCCCC2)cc1 (stereo not drawn) | inactive |
| CS(=O)(=O)c1ncc(Cl)c(C(=O)N(Cc2ccc(Cl)cc2)Cc2ccco2)n1 | 2.33 µM (active) |
| Cc1ccccc1Cn1c(CN2CCC(C(=O)NCCN(C)C)CC2)cc2ccccc21 | 11.7 µM (active) |
| O=C(Cn1cc(SCc2ccc(F)cc2)c2ccccc21)N1CCCCCC1 | inactive |
| Cc1cccc(Nc2nnc(-c3ccc(C)c(S(=O)(=O)N4CCN(C)CC4)c3)c3ccccc23)c1 | 14.7 µM (active) |
| COc1cccc(CNC(=O)CCn2cccn2)c1 | inactive |
| COc1ccc(S(=O)(=O)NC2(C(F)(F)F)NC(=O)N(CCc3ccc(OC)c(OC)c3)C2=O)cc1 (stereo not drawn) | inactive |
| Cc1oc2ccc(O)c(CN3CCC(C)CC3)c2c1C(=O)Nc1ccccc1 | 5.21 µM (active) |
| CCOc1ccccc1CC1C(=O)Nc2ccc(Br)cc21 (stereo not drawn) | inactive |
| COc1cc(CNC(=O)c2ccc3nc(Cc4ccccc4)oc3c2)cc(OC)c1OC | inactive |
| COc1ccccc1N1CCN(C(=O)c2ccc3c(c2)CCN3S(=O)(=O)c2ccccc2)CC1 | inactive |
| COc1cc(NS(=O)(=O)c2cc(Br)cc3c2N(C(=O)C2CC2)CC3)cc(OC)c1 | inactive |
| Cc1cccc(NC(=O)Cn2nc(-c3ccc(Cl)cc3)c3ccccc3c2=O)c1 | inactive |
| O=C(NCC1CCN(Cc2ccccc2F)CC1)Nc1ccc(F)c(Cl)c1 | inactive |
